Assay outcomes from PubChem BioAssay.
BAZ2B inh: blocks human BAZ2B; actives 4.4% (n = 360,000); Q9UIF8; AID 504333; AlphaScreen BAZ2B-H3K14Ac peptide displacement; Potency, µM (doses to about 114 µM), for the others: top-dose activity change, negative = inhibition, actives largely listed as inhibitors; also: % is scaled to controls: 0 for no effect and ±100 for the full control effect; nearly all actives have a fitted effect of over 60% in size
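Inhibition is scored as reduced AlphaScreen emission. The BAZ2B/b-H3(5-23)K14Ac complex (50 nM each) in PBS pH 7.4, 0.01% Tween-20 meets compound (up to 110 uM) for 30 min at RT before bead addition.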
HP1b chromo inh: inhibitors of HP1-beta chromodomain binding to methylated histone tails. actives 0.56% (n = 390,000). AlphaScreen HP1-beta / biotin-H3K9me3 peptide binding. Potency, µM (top dose mostly 114 µM), for inactives: at the highest dose activity change, negative = inhibition, usual class: inhibitors; also: nearly all actives have a fitted effect of over 70% in size
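Compound inhibition of the preformed complex between 50 nM HP1-beta and 50 nM biotinylated H3K9me3 peptide was read by AlphaScreen. Buffer was PBS pH 7.4 with 0.01% Tween-20. Incubations ran 30 min at room temperature, with 10 ug/mL donor/acceptor beads.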
GLS inh: glutaminase GLS (human) inhibition. GLS enzymatic activity, qHTS titration. Potency, µM (doses to about 45.5 µM), inactives show top-dose activity change, negative = inhibition, hits mostly inhibitors. actives 0.21% (n = 410,000). O94925; also: % is scaled to controls: 0 for no effect and ±100 for the full control effect
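Read-out is an Amplex red fluorescence increase coupled through glutamate oxidase and HRP, measured before and after 30 min room-temperature incubation. hKGA is in 45 mM KH2PO4 (pH 8.2) with 0.02% Tween-20; glutamine added as 1mM solution.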
G9a block: G9a (human) methyltransferase inhibition; Q96KQ7; G9a H3K9 monomethylation, AlphaScreen, 2 h; Potency, µM (top dose mostly 102 µM), without a hit: at the highest dose activity, negative = inhibition, hits mostly inhibitors; actives 8.8% (n = 350,000); also: % is scaled to controls: 0 for no effect and ±100 for the full control effect; nearly all actives have a fitted effect of over 75% in size
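Enzyme 20 nM + cpd, 15 min RT; add b-H3K9 pep 500 nM / SAM 20 uM; 2 h RT; anti-H3K9me1 Ab 0.5 ug/mL + SA donor / anti-rabbit acceptor beads 20 ug/mL each, 10 min; AlphaScreen read.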
JMJD2A Tudor inh: blocks the human JMJD2A Tudor domain; Potency, µM (highest dose often 114 µM), inactives show top-dose activity change, negative = inhibition, actives largely listed as inhibitors; O75164; AlphaScreen JMJD2A-Tudor / H3K4me3 peptide binding; actives 4.4% (n = 390,000); also: % is scaled to controls: 0 for no effect and ±100 for the full control effect; nearly all actives have a fitted effect of over 50% in size
Target sequence (O75164 whole entry, looked up, the tested form may be a part): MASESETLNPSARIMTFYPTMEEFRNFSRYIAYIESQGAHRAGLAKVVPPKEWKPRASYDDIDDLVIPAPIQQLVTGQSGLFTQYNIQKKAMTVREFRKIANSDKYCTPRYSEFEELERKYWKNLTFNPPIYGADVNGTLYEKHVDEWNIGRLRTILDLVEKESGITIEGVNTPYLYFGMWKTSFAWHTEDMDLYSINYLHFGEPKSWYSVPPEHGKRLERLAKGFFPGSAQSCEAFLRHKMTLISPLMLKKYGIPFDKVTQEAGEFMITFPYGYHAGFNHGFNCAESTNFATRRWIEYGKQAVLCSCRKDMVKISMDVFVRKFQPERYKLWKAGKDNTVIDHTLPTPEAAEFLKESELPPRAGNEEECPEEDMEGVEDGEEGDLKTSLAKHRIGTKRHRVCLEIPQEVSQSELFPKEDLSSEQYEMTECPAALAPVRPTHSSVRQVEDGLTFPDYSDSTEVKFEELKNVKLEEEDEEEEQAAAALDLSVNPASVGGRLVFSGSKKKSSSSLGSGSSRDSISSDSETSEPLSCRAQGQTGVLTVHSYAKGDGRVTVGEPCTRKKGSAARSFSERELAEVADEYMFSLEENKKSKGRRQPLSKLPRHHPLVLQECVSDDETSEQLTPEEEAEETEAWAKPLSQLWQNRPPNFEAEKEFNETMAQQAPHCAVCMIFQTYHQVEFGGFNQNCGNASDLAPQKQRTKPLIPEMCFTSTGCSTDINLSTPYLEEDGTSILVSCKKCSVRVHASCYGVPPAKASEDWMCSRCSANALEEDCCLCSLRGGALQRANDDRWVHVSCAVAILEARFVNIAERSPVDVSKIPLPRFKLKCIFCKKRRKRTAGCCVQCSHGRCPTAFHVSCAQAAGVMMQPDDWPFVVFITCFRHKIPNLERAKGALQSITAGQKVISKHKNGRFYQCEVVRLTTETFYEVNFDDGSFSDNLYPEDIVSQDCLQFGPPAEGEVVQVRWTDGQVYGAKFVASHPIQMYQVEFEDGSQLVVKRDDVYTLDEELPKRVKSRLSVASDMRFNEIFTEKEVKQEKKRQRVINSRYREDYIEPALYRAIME
Starred values were filed as active, the others as inactive; ? = inconclusive; . = no result shown; [ ] = another dose, or the depositor's remark. Most compounds without a hit are left out; they make up all but 10% or so of the library. Calls follow the shape of the dose curve; as a rule, active = well fitted curve in the direction sought with a large enough effect; inconclusive = small, poorly fitted or top-dose-only effect, or another doubt; inactive = no such curve, though single readings can be large; an effect the other way counts as inactive or inconclusive. Potency is read from the fitted curve at half-maximal effect.

SMILES | BAZ2B inh | HP1b chromo inh | GLS inh | G9a block | JMJD2A Tudor inh
CCOc1cccc(-c2c(C(=O)N/N=C/c3ccoc3)nnn2-c2nonc2N)c1 | 79µM* | -17% | ? | 54% | 25µM*
CC1=CSC2=NC(=O)/C(=C\c3cccn3-c3ccc([N+](=O)[O-])cc3)C(=N)N12 | 10% | 84% | 3% | -19% | ?
CC(C)Sc1ncnc2[nH]ncc12 | . | 19% | 7% | . | -7%
O=C(O)C1C2OC(C(Br)C2Br)C1C(=O)O (configuration not stated) | . | 6%[57 µM] | -3% | . | -12%
Cc1cc(/C=N/Nc2ccc([N+](=O)[O-])cn2)c(C)n1-c1ccc(C(=O)O)cc1 | 50µM* | -36% | -24% | 50µM* | ?
Cc1ccc(-n2c(=O)c3ccc(C(=O)NCc4ccco4)cc3n(Cc3cccc(Cl)c3)c2=O)cc1 | . | 37% | 1% | 12%[59 µM] | -9%
O=C(COc1ccc(Cl)cc1Cl)N1CCCC1 | -6% | 22% | 3% | ? | -12%
COc1ccccc1NC(=O)Cn1nnc(C(=O)Nc2ccccc2Br)c1N | 8%[57.1 µM] | 24% | 4% | 5%[59 µM] | -19%
Cc1ccc(S(=O)(=O)c2nc(S(C)(=O)=O)sc2N2CCC(C)CC2)cc1 | -16% | 9% | 6% | 35µM* | -36%
O=C1NC(=S)N(c2cccc(Cl)c2)C12CCCCC2 | 3% | 6% | -1% | 22%[59 µM] | -15%[57.1 µM]
COc1ccc(-c2csc(N3CCN(c4cc5c(cc4Cl)nc(-c4ccncc4)n5CCOCCO)CC3)n2)cc1 | 50µM* | 21% | 7% | 28µM* | -23%
O=C(COc1ccc(Br)cc1Cl)NC(=S)Nc1ccccn1 | -16% | 5% | 21% | 79µM* | -12%
O=C(CSc1ccc(-c2ccccn2)nn1)NCc1ccc(Cl)cc1 | 14µM* | 26% | 7% | -1% | ?
CNC(=S)NNc1nncc2ccccc12 | -14% | -14% | ? | 2.5µM* | -22%
CCCNc1c(NS(=O)(=O)c2ccc(Br)cc2)c(=O)oc2ccccc12 | -12% | 36% | 21% | 21%[59 µM] | -14%
CCOc1ccc(C2/C(=C(\O)c3ccc(OC)c(OC)c3)C(=O)C(=O)N2c2cc(C)on2)cc1OC (configuration not stated) | -22% | 1% | 21% | ? | -35%
COc1ccc(OC)c(NC2c3ncccc3C(=O)N2Cc2ccco2)c1 (configuration not stated) | ? | 3% | 27% | 50µM* | -34%
CCC(C)NC(=O)N[C@@H](CCSC)C(=O)OC (some centres not stated) | 8% | 19% | -1% | 23%[59 µM] | 4%
Cc1ccccc1OCc1nnc(SCC(=O)NC2CCCCC2)o1 | 9% | ? | 5% | 50µM* | -11%
FC(F)(F)c1ccc(Cl)c(-n2c(-c3cc(C4CC4)[nH]n3)n[nH]c2=S)c1 | -20% | 13% | 14% | 8.9µM* | ?
OC1CCN(c2cc(-c3ccccc3)nc3cc(-c4ccc(F)cc4)nn23)CC1 | 11% | 44% | 0% | 39% | 9%
CCc1ccccc1-n1nnnc1SCC(=O)Nc1cc(C)on1 | ? | 3% | -6% | ? | -14%
Fc1ccc(OCc2nc(-c3ccc(Br)o3)no2)c(F)c1 | 2% | 87% | 7% | ? | 245%
COC(=O)Cn1c2ccc(F)cc2c2nc(C)sc21 | -28% | 25% | -3% | 45µM* | -1%
S=C(NCC1CCCO1)NC1CCCCC1 (configuration not stated) | ? | 11% | -1% | 50µM* | -21%
